# From PubChem BioAssay (NCATS)
# “And” between values parts separate entries of the source, which are not always exact repeats. Equal values may be shown once. Records with an inconclusive call do not appear. Where a call stands in place of a potency, no number is given. The source made the active and inactive calls. Unless noted, calls come from the whole dose curve; as a rule, active = well fitted curve in the direction sought with a large enough effect; inconclusive = small, poorly fitted or top-dose-only effect, or another doubt; inactive = no such curve, though single readings can be large; an effect the other way counts as inactive or inconclusive.
# Tests used:
# [1] = HTS Assay for Allosteric Antagonists of the Human D2 Dopamine Receptor: Hit Validation in HTRF (AID 624455); settings: Cells stably expressing D1 dopamine receptor, inhibition mode; series mostly up to 46.1 µM; note: potency is the fitted concentration of half-maximal effect;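 note: stable D1 dopamine receptor cell line scored for blocking the D1 response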
# Outline: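 Inhibition of the D1-mediated response is measured by HTRF in cells that stably express the D1 dopamine receptor. Compounds reaching this step are hits from calcium-flux antagonism testing at EC80 dopamine in inducible Hek293 Trex D2 cells.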
# [2] = qHTS assay for small molecule agonists of the antioxidant response element (ARE) signaling pathway (AID 651741; active = well fitted activation curve with a large enough effect in the signal ratio; the % refers to the signal ratio); settings: HepG2 ARE-bla reporter, beta-lactamase FRET ratio, 16 h; series mostly up to 96 µM
# Outline: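 Stably integrated ARE-beta-lactamase reporter HepG2 cells; 16 h compound incubation, 37 C; LiveBLAzer FRET substrate 2 h at room temperature; fluorescence intensity.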
# [3] = qHTS assay for small molecule activators of the p53 signaling pathway (AID 651743; active = well fitted activation curve with a large enough effect in the signal ratio, not every such curve was filed as active; the % refers to the signal ratio); settings: HCT-116 p53RE-bla, beta-lactamase FRET ratio, 16 h; activation: stronger effect = higher value
# Outline: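 Following 16 hours of compound exposure at 37 C, HCT-116 cells bearing the p53RE-bla reporter were loaded with LiveBLAzer B/G FRET substrate for 2 hours at room temperature and fluorescence intensity was recorded.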
# [4] = Cytotoxicity counterscreen for NFkB agonists and antagonists (AID 624476); settings: NFkB reporter cell line viability counterscreen; series mostly up to 46.1 µM;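 note: cells exposed to compound for 48 hours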
# [5] = qHTS Assay for Identification of Small Molecule Agonists for NFkB Signaling Pathway. (AID 624478); settings: NFkB pathway reporter cell assay, agonist mode, cells co-stimulated with 10 pM TNF alpha; series mostly up to 46.1 µM;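 note: compounds tested together with TNF alpha at its EC50 of 10 pM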
# Outline: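 Activators were sought in reporter cells stimulated at the TNF alpha EC50 (10 pM final). Compound and cytokine were co-incubated 5 hours at 37 C before beta-lactamase substrate detection by dual-emission fluorescence.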
# [6] = qHTS Assay for Identification of Small Molecule Antagonists for NFkB Signaling Pathway. (AID 624479; calls by dose curve; note: potency is the fitted concentration of half-maximal effect); settings: NFkB pathway reporter cell assay, antagonist mode; series mostly up to 38.3 µM
# [7] = Cell Proliferation Assay against the TMD8 Cell Line (AID 651645); settings: TMD8 DLBCL cell line proliferation/viability; at 46.1 µM (top of the series);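 note: cells exposed to compound for 48 h before reading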
# Outline: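 Luminescent ATP read-out (CellTiter-Glo, 15 min RT) after 48 h compound exposure of log-growing TMD8 cells at 37C; percent activity scaled between DMSO as 100% and 9.2 uM bortezomib final as 0%.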
# [8] = Cell Proliferation Assay against the HBL1 Cell Line (AID 651646); settings: HBL1 DLBCL cells; at 46.1 µM (top of the series);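 note: cells exposed to compound for 48 h before reading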
# Outline: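 HBL1, 500 cells/well, RPMI no phenol red + 5% FBS; cpd pinned, 48 h 37C/5% CO2; CellTiter-Glo, 15 min RT, luminescence. % activity: DMSO = 100%, bortezomib 9.2 uM final = 0%.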
# [9] = Cell Proliferation Assay against the TMD8 Cell Line (Caspase readout at 16 hrs) (AID 651712); settings: TMD8 lymphoma cells, caspase activation luminescence; series mostly up to 46.1 µM; note: potency is the fitted concentration of half-maximal effect
# Outline: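 Caspase-Glo luminescence after 16 h compound exposure of TMD8 cells, 37 °C, 5% CO2. Medium: RPMI without phenol red, 5% FBS. Normalisation: DMSO = 0%, bortezomib 9.2 uM final = 100%.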
# [10] = Cell Proliferation Assay against the TMD8 Cell Line (Caspase readout at 8 hrs) (AID 651713); settings: TMD8 lymphoma cells, caspase activation luminescence; series mostly up to 46.1 µM; note: potency is the fitted concentration of half-maximal effect
# Outline: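 Caspase 3/7 activation in ABC DLBCL TMD8 cells is measured by luminescence after an 8 h compound exposure at 37C. Relative light units are scaled between DMSO (0%) and 9.2 uM final bortezomib (100%).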
compound,measurement,setting,value
CNCC(O)c1ccc(O)cc1 (configuration not stated),Potency,[1],inactive
same,Potency,[2],inactive
same,activation,[3],-2.83% (inactive)
Cc1cccc(C)c1NC(=O)CN1CCCC1=O,Potency,[1],inactive
Cn1c(CCCC(=O)O)nc2cc(N(CCCl)CCCl)ccc21,Potency,[4],inactive
same,outcome,[5],inactive
same,Potency,[6],inactive
same,viability (% of control),[7],95.4%
same,"viability, percent of control",[8],108%
same,Potency,[9],inactive
same,Potency,[10],inactive
c1ccc2c(c1)OCC(C1=NCCN1)O2 (configuration not stated),Potency,[1],inactive
NCC1(CC(=O)O)CCCCC1,Potency,[1],inactive
COc1ccc(C(=O)c2c(C)n(CCN3CCOCC3)c3ccccc23)cc1,Potency,[4],inactive
same,outcome,[5],inactive
same,Potency,[6],inactive
same,viability (% of control),[7],18.8%
same,"viability, percent of control",[8],50.4%
same,Potency,[9],20.9 µM (active)
same,Potency,[10],26.4 µM (active)
Cc1ccc(S(=O)(=O)N[C@@H](CCCCN)C(=O)CCl)cc1,Potency,[1],inactive
CCC1(C2=NCCN2)Cc2ccccc2O1 (configuration not stated),Potency,[1],inactive
O=C1NCN(c2ccccc2)C12CCN(CC1COc3ccccc3O1)CC2 (configuration not stated),Potency,[1],inactive
CC[C@@H](CO)NC(=O)[C@@H]1C=C2c3cccc4[nH]cc(c34)C[C@H]2N(C)C1,Potency,[1],5.2 nM (active)
CNC(=O)N1N=C(c2ccc(N)cc2)c2cc3c(cc2CC1C)OCO3 (configuration not stated),Potency,[4],inactive
same,outcome,[5],inactive
same,Potency,[6],inactive
same,viability (% of control),[7],5.8%
same,"viability, percent of control",[8],20%
same,Potency,[9],18.7 µM (active)
same,Potency,[10],inactive
Fc1ccc(C(OCCN2CCN(CCCc3ccccc3)CC2)c2ccc(F)cc2)cc1,Potency,[1],inactive
O=c1[nH]c2ccccc2n1CCCN1CCC(n2c(=O)[nH]c3cc(Cl)ccc32)CC1,Potency,[1],inactive
Cc1cccc(C)c1NC1=NCCCS1,Potency,[1],inactive
CC(O)(CS(=O)(=O)c1ccc(F)cc1)C(=O)Nc1ccc(C#N)c(C(F)(F)F)c1 (configuration not stated),Potency,[1],inactive
same,Potency,[4],inactive
same,outcome,[5],inactive
same,Potency,[6],inactive
same,viability (% of control),[7],109%
same,"viability, percent of control",[8],95.3%
same,Potency,[9],inactive
same,Potency,[10],inactive
NN=C(N)N,Potency,[1],inactive
CC[N+](C)(C)c1cccc(O)c1,Potency,[1],inactive
O=c1[nH]c2ccccc2n1C1CCN(CCCC(c2ccc(F)cc2)c2ccc(F)cc2)CC1,Potency,[1],inactive
Cn1cc(C2=C(c3cn(C4CCN(Cc5ccccn5)CC4)c4ccccc34)C(=O)NC2=O)c2ccccc21,Potency,[4],inactive
same,outcome,[5],inactive
same,Potency,[6],6.68 µM (active)
same,viability (% of control),[7],3.76%
same,"viability, percent of control",[8],33.2%
same,Potency,[9],16.6 µM (active)
Nc1ccncc1,Potency,[1],inactive
same,Potency,[2],inactive
same,activation,[3],2.37% (inactive)
N#CC(C#N)=Cc1ccc(O)c(O)c1,Potency,[1],inactive
NCC(CC(=O)O)c1ccc(Cl)cc1 (configuration not stated),Potency,[1],inactive
COC1(CS(=O)c2ccccc2)CCN(CCc2c[nH]c3ccc(F)cc23)CC1 (configuration not stated),Potency,[4],inactive
same,outcome,[5],inactive
same,Potency,[6],inactive
same,viability (% of control),[7],79.9%
same,"viability, percent of control",[8],108%
same,Potency,[9],inactive
same,Potency,[10],inactive
CC(=O)[C@H]1CC[C@H]2[C@@H]3CC[C@H]4C[C@H](O)CC[C@]4(C)[C@H]3C(=O)C[C@]12C,Potency,[1],inactive
C=C(C)[C@H]1Cc2c(ccc3c2O[C@@H]2COc4cc(OC)c(OC)cc4[C@@H]2C3=O)O1,Potency,[1],inactive
COC[C@H]1OC(=O)c2coc3c2[C@@]1(C)C1=C(C3=O)C2CCC(=O)[C@@]2(C)C[C@H]1OC(C)=O (some centres not stated),Potency,[1],inactive
same,outcome,[5],inactive
same,Potency,[6],13.3 µM (active)
same,viability (% of control),[7],17.1%
same,"viability, percent of control",[8],61.7%
same,Potency,[10],23.5 µM (active)
c1ccc(C2CC2)c(OCC2=NCCN2)c1,Potency,[1],inactive
CN1C[C@H](CNC(=O)OCc2ccccc2)C[C@@H]2c3cccc4c3c(cn4C)C[C@H]21,Potency,[1],inactive
CCCC(C)(COC(N)=O)COC(=O)NC(C)C (configuration not stated),Potency,[1],inactive
same,Potency,[2],inactive
same,activation,[3],1.85% (inactive) and -3% (inactive)
CC(=O)[C@H]1CC[C@H]2[C@@H]3CC[C@H]4C[C@](C)(O)CC[C@]4(C)[C@H]3CC[C@]12C,Potency,[1],inactive
Cc1ncc(CNC(=O)N(CCCl)N=O)c(N)n1,Potency,[1],inactive
CC(CCc1ccccc1)NC(C)C(O)c1ccc(O)cc1 (configuration not stated),Potency,[1],inactive
C[C@@H]1O[C@@H](O[C@H]2C[C@@H](O)[C@]3(CO)[C@H]4[C@H](O)C[C@]5(C)[C@@H](C6=CC(=O)OC6)CC[C@]5(O)[C@@H]4CC[C@]3(O)C2)[C@H](O)[C@H](O)[C@H]1O,Potency,[1],inactive
COc1ccccc1N1CCNCC1,Potency,[1],inactive
CC(C)=CCOc1c2occc2cc2ccc(=O)oc12,Potency,[1],inactive
